# From PubChem BioAssay
# Active and inactive are the calls of the source.
# Key:
# [1] = anti-His antibody binders, primary screen, artefact control for SMM control protein annotation, biochemical, small-molecule microarray, 635 nm fluorescence (AID 1128); conditions: anti-His Alexa647 antibody binding, higher = more signal;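 further: score merges feature fluorescence with signal-to-noise for each printed compound spot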
# [2] = test system: Human papillomavirus type 1a E7 protein (residues 1-88); test: HPV1a E7 small-molecule binders, primary screen, biochemical, small-molecule microarray, residues 1-88, 635 nm (AID 1129); conditions: small-molecule microarray binding, fluorescence 635 nm; higher = more signal
# [3] = target: Focal adhesion kinase 1 (Homo sapiens) (UniProt Q05397); test: small-molecule microarray binders of FAK, primary screen, biochemical, 635/667 nm fluorescence, BSA, DTT (AID 1130); conditions: PTK2 binding, 635 nm fluorescence, higher = more signal;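 further: composite of spot emission at 667 nm and signal to noise over triplicate slides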
# [4] = test system: Fibrinogen (Alexa647-labelled); test: fibrinogen binders on compound microarrays, profiling panel, artefact control for SMM control-protein annotation, biochemical, small-molecule microarray, 635/667 nm fluorescence (AID 1131); conditions: fibrinogen-A647 binding fluorescence, higher = more signal;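 further: z-score merges 667 nm fluorescence with per-spot signal-to-noise over triplicate slides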
# [5] = target: Follistatin (Homo sapiens) (UniProt P19883); test: follistatin binders on small-molecule microarrays, primary screen, biochemical, small-molecule microarray, 635/667 nm fluorescence (AID 1132); conditions: FST binding, 635 nm fluorescence, higher = more signal
# [6] = target: Fibroblast growth factor 2 (Homo sapiens) (UniProt P09038); test: FGF2 binders on small-molecule microarrays, primary screen, biochemical, small-molecule microarray, 635/667 nm fluorescence (AID 1133); conditions: small-molecule microarray binding, FGF2, fluorescence 635/667; higher = more signal
# [7] = mitochondrial membrane potential change in A549 cells, profiling panel, cell-based, JC-1 fluorescence, basal, 24 h, 100 nL (AID 1138); conditions: higher = more signal;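 further: A549 lung adenocarcinoma cells under basal conditions with no added stimulus; test concentration not given here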
# Lefty1 = Lefty1 binders on small-molecule microarrays, primary screen, biochemical, small-molecule microarray, 635/667 nm fluorescence (AID 1139); conditions: small-molecule microarray binding, fluorescence 635/667; higher = more signal
# [8] = test system: wheat germ agglutinin (Triticum aestivum), Alexa647-labelled; test: wheat germ agglutinin binders on compound microarrays, profiling panel, artefact control for SMM control-protein annotation, biochemical, small-molecule microarray, 635/667 nm fluorescence (AID 1140); conditions: WGA-A647 binding, 635 nm fluorescence, higher = more signal;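 further: score merges 667 nm feature emission with signal to noise over triplicate slides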
# [9] = target: Luciferin 4-monooxygenase (Photinus pyralis) (UniProt P08659); test: firefly luciferase enzyme inhibitors, primary screen, biochemical, luminescence, purified enzyme, 2006 set (AID 1141); conditions: SteadyGlo luminescence, 30 min, higher = more signal, called active from +8 up or from −8 down;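 further: cell-free assay with purified firefly luciferase at 100 ng per well in PBS; test concentration not given here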
# Chain of Luciferin 4-monooxygenase (Photinus pyralis) (P08659 whole entry, looked up): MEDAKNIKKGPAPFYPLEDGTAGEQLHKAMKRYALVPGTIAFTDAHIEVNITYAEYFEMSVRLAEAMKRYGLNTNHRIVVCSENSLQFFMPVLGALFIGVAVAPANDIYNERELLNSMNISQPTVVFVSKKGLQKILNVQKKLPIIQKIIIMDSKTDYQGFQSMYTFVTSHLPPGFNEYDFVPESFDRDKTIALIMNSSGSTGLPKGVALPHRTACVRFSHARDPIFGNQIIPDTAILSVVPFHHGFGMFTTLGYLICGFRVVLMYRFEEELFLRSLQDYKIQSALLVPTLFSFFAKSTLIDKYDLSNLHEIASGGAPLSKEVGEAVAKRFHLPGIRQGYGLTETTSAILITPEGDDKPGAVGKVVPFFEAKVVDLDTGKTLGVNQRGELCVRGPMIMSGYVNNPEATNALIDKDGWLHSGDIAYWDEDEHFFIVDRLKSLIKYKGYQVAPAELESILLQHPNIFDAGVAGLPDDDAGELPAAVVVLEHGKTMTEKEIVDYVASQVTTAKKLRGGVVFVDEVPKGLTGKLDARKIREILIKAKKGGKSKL
# Chain of Focal adhesion kinase 1 (Homo sapiens) (Q05397 whole entry, looked up): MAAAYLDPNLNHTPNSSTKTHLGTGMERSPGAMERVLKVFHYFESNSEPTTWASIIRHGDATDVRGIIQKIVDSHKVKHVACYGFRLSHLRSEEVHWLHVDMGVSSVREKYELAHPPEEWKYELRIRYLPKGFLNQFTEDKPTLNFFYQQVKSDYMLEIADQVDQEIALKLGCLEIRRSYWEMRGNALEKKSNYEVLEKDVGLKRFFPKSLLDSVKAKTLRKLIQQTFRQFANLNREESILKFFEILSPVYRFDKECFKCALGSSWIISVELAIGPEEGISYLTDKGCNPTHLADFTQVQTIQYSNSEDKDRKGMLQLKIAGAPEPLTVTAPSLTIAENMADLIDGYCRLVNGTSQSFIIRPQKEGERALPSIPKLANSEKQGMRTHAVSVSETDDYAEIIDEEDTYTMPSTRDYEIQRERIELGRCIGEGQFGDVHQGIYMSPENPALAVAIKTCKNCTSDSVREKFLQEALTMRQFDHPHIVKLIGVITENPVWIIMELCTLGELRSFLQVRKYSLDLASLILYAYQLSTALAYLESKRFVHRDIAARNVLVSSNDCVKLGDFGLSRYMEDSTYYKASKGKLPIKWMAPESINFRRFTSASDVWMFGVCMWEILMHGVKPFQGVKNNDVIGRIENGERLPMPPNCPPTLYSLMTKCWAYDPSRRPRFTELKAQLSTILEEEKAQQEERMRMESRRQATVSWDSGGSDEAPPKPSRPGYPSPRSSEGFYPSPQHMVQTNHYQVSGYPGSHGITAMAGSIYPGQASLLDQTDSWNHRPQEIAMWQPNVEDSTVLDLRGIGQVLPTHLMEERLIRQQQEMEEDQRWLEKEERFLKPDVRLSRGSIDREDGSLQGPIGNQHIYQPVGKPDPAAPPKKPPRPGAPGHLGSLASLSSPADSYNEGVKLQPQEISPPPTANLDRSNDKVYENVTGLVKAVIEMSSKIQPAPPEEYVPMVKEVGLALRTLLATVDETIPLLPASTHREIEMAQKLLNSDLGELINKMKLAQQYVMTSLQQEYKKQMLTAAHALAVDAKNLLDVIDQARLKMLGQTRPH
# Chain of Follistatin (Homo sapiens) (P19883 whole entry, looked up): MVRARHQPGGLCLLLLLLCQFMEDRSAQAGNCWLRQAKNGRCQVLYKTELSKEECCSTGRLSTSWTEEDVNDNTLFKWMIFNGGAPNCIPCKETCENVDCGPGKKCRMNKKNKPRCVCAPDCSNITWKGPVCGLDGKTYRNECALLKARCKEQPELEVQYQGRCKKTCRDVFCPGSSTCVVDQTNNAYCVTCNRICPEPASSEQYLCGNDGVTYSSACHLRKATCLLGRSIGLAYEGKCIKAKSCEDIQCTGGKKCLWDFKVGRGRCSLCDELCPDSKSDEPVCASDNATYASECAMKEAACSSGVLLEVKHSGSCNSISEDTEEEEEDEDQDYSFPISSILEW
# Chain of Fibroblast growth factor 2 (Homo sapiens) (P09038 whole entry, looked up): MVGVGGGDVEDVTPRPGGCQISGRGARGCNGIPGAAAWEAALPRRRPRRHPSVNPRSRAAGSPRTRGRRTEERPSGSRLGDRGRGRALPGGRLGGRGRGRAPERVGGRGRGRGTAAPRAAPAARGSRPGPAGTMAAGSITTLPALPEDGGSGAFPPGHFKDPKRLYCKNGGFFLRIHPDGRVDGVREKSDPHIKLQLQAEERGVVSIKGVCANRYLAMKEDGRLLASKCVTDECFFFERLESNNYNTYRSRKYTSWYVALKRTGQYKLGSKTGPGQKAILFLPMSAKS
SMILES,composite z-score [1],composite z-score [2],composite z-score [3],composite z-score [4],composite z-score [5],composite z-score [6],z-score [7],composite z-score (Lefty1),composite z-score [8],z-score [9]
O=C1[C@H]2[C@H]3[C@H](O)[C@H](O)CC(=NOC[C@@H](O)COCc4ccco4)[C@H]3CC[C@H]2C(=O)N1Cc1ccc2c(c1)OCO2,0.729,-0.413,-0.237,-0.447,1.3,1.57,-0.0273,1.25,-0.186,0.546 (inactive)
Cc1cc2c(c(=O)o1)[C@H](O)[C@H]1O[C@H]1C2=O,-0.633,-1.07,-0.21,-0.236,0.429,0.126,-1.23,-0.32,-0.137,-0.0074 (inactive)
CC(=O)OC[C@H]1O[C@H](CCON=C(C)CCC(=O)OC[C@H]2O[C@H](C#Cc3ccccc3)C=C[C@@H]2Oc2ccc(C)cc2)C=C[C@@H]1OC(C)=O,0.0004,0.125,0.369,0.185,0.496,0.592,-0.518,0.802,0.0698,0.54 (inactive)
COC(=O)[C@H](C)NC(=O)CCC1CC(OC(=O)NCCc2ccc(F)cc2)CC2(CCCC(COC(=O)NCCc3ccc(Cl)cc3)O2)O1 (stereo not given in full),0.225,0.966,0.167,0.873,0.646,1.05,0.994,1.25,0.766,0.0182 (inactive)
CCN(CC)c1ccc(N2CC=CC34O[C@@H]5/C=C\CCC(C)OC(=O)C5[C@H]3C(=O)N(CCCO)[C@@H]4C2=O)cc1 (stereo not given in full),0.494,-0.191,-0.216,-0.892,-0.247,-0.615,0.881,-0.784,-0.529,-0.936 (inactive)
O=C1O[C@@H](c2ccccc2)[C@@H](c2ccccc2)N2[C@@H](c3ccccc3OCCO)[C@]3(C(=O)Nc4ccc(C#CCCO)cc43)[C@@H](C(=O)O)[C@H]12,2.14,1.18,0.459,0.923,0.89,0.598,-0.406,1.37,0.365,-0.703 (inactive)
COC(=O)[C@H](C)NC(=O)CCC1CC(OC(=O)NCc2cccc3ccccc23)CC2(CCCC(COC(=O)NCCc3ccc(Cl)cc3)O2)O1 (stereo not given in full),0.591,1.06,0.178,0.228,0.225,0.212,0.179,1.03,0.411,0.632 (inactive)
CCCC[C@H]1OB(O)C[C@H]2C1=C(C)C[C@H]1C(=O)N(C)C(=O)[C@H]12,-0.0755,0.739,0.248,0.615,0.931,1.31,0.445,0.794,0.556,-0.769 (inactive)
CC(C)=CCCC(C)=CCON=C1[C@H]2CCn3c(=O)n(Cc4cc5c(cc4Cl)OCO5)c(=O)n3[C@H]2[C@H](O)[C@@H]2O[C@H]12,0.321,0.349,0.138,0.544,0.908,0.367,-0.939,0.889,-0.0863,0.196 (inactive)
COC(=O)[C@H](C)NC(=O)CCC1CC(OC(=O)NCCc2ccc(F)cc2)CC2(CCCC(COC(=O)NCC(c3ccccc3)c3ccccc3)O2)O1 (stereo not given in full),0.862,1.18,0.548,0.834,0.342,0.0725,0.549,0.483,0.958,0.467 (inactive)
Cn1cccc1C(O)C1C=CC2C(=O)NC(=O)C2N1Nc1ccccn1 (stereo not given),0.195,-0.789,-0.35,-0.0084,0.776,0.126,-1.96,0.097,1.03,-1.41 (inactive)
CC(C)=NOCc1cccc(-c2cc(-c3ccccc3)no2)c1,0.545,0.974,0.882,0.464,0.973,0.727,0.732,0.92,0.848,-0.158 (inactive)
C=CC[C@@H]1C=C[C@H](ON=C2c3cc(OC)ccc3O[C@H](c3cccc(OC)c3)[C@H]2O)[C@@H](CO)O1,-0.738,-0.133,0.374,0.352,-0.0389,0.369,-0.102,0.873,0.499,-0.101 (inactive)
O=C1O[C@@H](c2ccccc2)[C@@H](c2ccccc2)N2[C@@H](c3ccc(OCCO)cc3)[C@]3(C(=O)Nc4ccccc43)[C@@H](C(=O)N3CCN(c4ncccn4)CC3)[C@H]12,1.08,1.18,0.687,0.489,1.28,1.17,-0.473,1.19,0.929,-1.4 (inactive)
COc1ccc([Si](C)(C)[C@H]2[C@H](CCO)O[C@@]3(C(=O)N(Cc4cccc(NC(=O)[C@H](C)O)c4)c4ccccc43)[C@@H]2C)cc1,1.75,1.15,0.598,0.83,1.11,0.684,-0.598,1.23,0.23,-0.208 (inactive)
CO[C@H]1COC(=O)CC=C[C@H](C)[C@@H](NS(=O)(=O)c2ccc(C)cc2)COC(=O)CC=C[C@@H]1C,2.79,0.0835,0.0018,0.0607,0.932,0.585,-0.662,0.819,-0.0118,-0.277 (inactive)
C[C@@H](c1ccccc1)N1C(=O)[C@H]2[C@H]3[C@H](O)[C@H](O)CC(=NOC[C@@H](O)COCc4ccco4)[C@@H]3CC[C@H]2C1=O,-0.623,-0.604,0.126,0.448,-0.761,-0.728,-0.62,-0.809,0.112,0.558 (inactive)
COC(=O)[C@@H]1CC[C@H](C)[C@@H](c2ccc(C)cc2)N1C(=O)c1ccc(C=NOC[C@@H](O)COCc2ccco2)cc1,0.373,-1.79,-0.574,-1.68,-0.526,-1.18,-0.245,-1.09,-0.893,0.193 (inactive)
CCOC(=O)CCN1C(=O)[C@H]2[C@H]3[C@H](O)[C@H](O)CC(=NOC[C@@H](O)COCc4ccco4)[C@H]3CC[C@H]2C1=O,0.659,0.785,0.857,0.894,0.938,0.229,-1.06,0.863,0.288,0.586 (inactive)
CCN1C(=O)[C@H]2[C@H]3[C@H](O)[C@H](O)CC(=NO[C@@H]4O[C@H](CO)[C@@H](O)[C@H](O)[C@H]4O)[C@@H]3CC[C@H]2C1=O,-0.0636,-1.45,-0.41,-2.56,0.477,0.0724,0.459,0.232,0.714,-0.156 (inactive)
O=C1CCCC2OC12C(O)CCc1ccccc1 (stereo not given),0.259,-0.0206,0.0538,0.558,0.321,0.268,0.112,0.279,-0.0681,-0.443 (inactive)
O=C(NN=C1C[C@@H](O)[C@@H](O)[C@@H]2[C@@H]3C(=O)N(c4ccc(F)cc4F)C(=O)[C@@H]3CC[C@@H]12)OCc1ccccc1,0.419,0.117,-0.179,0.723,0.385,-0.191,-0.281,0.341,0.336,0.894 (inactive)
C=CC[C@]1(C(=O)NCc2ccccc2)N=C(c2ccc(OCCCO)cc2)O[C@H]1c1ccccc1,-0.158,1.22,0.115,0.632,0.431,-0.35,0.453,-0.0085,0.366,0.185 (inactive)
